From PubChem BioAssay AID1347048 (National Center for Advancing Translational Sciences (NCATS), 2019)
Among all 76,000 compounds or so, about 1,200 (1.6%) were called active. Another 4% or so got no clear call; they are omitted. Calls follow the shape of the full dose curve. The full list was thinned out, with actives kept by preference.

biological target: Atrial natriuretic peptide receptor 1 (Homo sapiens) (UniProt P16066); assay: Natriuretic polypeptide receptor (hNpr1) antagonism - Primary qHTS; conditions: HEK293 hNpr1 GloSensor cGMP, ANP-stimulated luminescence; series mostly up to 46.3 µM; activity change, negative = inhibition: at the top concentration; also: nearly all actives have a fitted effect of over 60% in size
Sequence (P16066 whole entry, looked up): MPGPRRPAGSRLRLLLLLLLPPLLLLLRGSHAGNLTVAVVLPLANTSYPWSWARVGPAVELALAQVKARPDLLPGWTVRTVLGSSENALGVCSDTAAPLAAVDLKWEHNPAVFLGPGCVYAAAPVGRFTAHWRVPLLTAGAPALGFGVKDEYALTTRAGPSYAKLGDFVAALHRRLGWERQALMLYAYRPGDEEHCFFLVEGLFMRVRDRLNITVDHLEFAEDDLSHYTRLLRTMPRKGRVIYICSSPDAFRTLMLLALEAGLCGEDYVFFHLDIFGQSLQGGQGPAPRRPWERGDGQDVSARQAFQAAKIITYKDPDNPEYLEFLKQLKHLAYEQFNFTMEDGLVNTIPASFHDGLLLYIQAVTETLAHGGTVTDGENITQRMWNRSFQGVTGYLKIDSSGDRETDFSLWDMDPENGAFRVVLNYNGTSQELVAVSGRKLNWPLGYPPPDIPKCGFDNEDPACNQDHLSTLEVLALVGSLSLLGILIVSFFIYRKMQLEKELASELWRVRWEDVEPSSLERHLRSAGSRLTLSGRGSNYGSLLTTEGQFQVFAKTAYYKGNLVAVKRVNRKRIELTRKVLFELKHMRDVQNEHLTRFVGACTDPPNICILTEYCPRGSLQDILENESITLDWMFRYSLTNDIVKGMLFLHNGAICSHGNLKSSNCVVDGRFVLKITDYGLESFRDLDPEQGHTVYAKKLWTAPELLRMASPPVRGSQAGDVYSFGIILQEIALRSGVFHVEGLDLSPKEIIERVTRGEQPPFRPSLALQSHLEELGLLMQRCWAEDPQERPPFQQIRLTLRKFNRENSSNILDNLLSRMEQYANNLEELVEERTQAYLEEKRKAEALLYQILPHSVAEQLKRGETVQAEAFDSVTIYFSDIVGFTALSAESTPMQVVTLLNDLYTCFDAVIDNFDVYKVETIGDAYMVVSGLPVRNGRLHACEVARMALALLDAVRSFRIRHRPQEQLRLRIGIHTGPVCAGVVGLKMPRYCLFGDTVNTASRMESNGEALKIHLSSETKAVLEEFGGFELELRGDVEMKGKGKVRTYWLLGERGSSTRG
Description: Pruritus or itch, is an irritating skin sensation that creates a need to scratch, and ranges from mildly unpleasant and passing to acute and persistent sensations. […] Conventional treatments include topical anti-inflammatory agents, anti-histamines, and emollients, which are aimed at managing the itchy sensation and not the underlying disease. The treatment of pruritus remains a diagnostic and therapeutic challenge. Neurotransmission in the spinal cord from primary pruriceptors to second order neurons is a necessary step that eventually results in the sensation of itch. At this synapse, primary pruriceptors use the neuropeptide natriuretic polypeptide B (NppB) to activate its cognate receptor Natriuretic polypeptide receptor 1 (Npr1) on second order neurons. Inhibition of this step is a new potential strategy to inhibit acute and chronic itch. In order to identify small molecular compounds that can inhibit the Npr1 receptor we developed a high-throughput assay to probe inhibition of the receptor guanylate cyclase Npr1. The assay was designed taking advantage of Promega's GloSensor[TM] technology (Fan, F. et al. 2008). It involves the expression of a cyclic guanosine monophosphate (cGMP) biosensor, comprised of a firefly luciferase variant that was coupled to the cGMP binding domain of human phosphodiesterase 5A, and loading of cells with a cell-permeable luciferase substrate to monitor cGMP production by Npr1 in real time in live cells. In detail, we generated human embryonic kidney 293 cells stably expressing the human Npr1 and the cGMP GloSensor[TM] pGS-40F. Stimulating these cells with the Npr1 agonists human NppA or NppB, luciferase-induced light production could be detected in a dose-dependent manner. We also generated HEK293 cells stably expressing human Npr2 and pGS-40F and cells only expressing pGS-40F to conduct secondary counter screens. In these cells, NppC or sodium nitroprusside were used to stimulate Npr2 or soluble guanylate cyclase which is endogenously expressed in HEK293 cells, respectively. REFERENCE F. Fan, B. F. Binkowski, B. L. Butler, P. F. Stecha, M. K. Lewis, K. V. Wood, Novel genetically encoded biosensors using firefly luciferase. ACS Chem. Biol., 2008, 3: 346-351 .
PROTOCOL TABLES (as described by Inglese J, Shamu CE and Guy RK. 2007) SEQUENCE No. (e.g., 1, 2, 3, etc.); […] (e.g., Cells, Incubation, Reagent, etc.); VALUE and DESCRIPTION. GLOSENSOR PROTOCOL 1. Cells. Seed 1500 HEK293 cGMP-sensor cells expressing hNpr1 per well in 4uL into Greiner 1536-well white/solid bottom high base, tissue culture-treated plates. 2. Incubation. Incubate plated cells at 37C in 5% CO2, 95% RH overnight. 3. Reagent. Add 1uL per well GloSensor reagent from Promega (2% final concentration) or CO2 independent media vehicle control to respective columns of Greiner 1536-well plates. 4. Incubation. Incubate plated cells at room temperature for 2 h, protect from light. 5. Compounds. Library compounds and A-71915 control added at 23 nL per well, transferred by Pin Tool. 6. Incubation. Incubate plated cells for 30 min. at room temperature, protect from light. 7. Detector. GloSensor baseline pre-read luminescence measured using CCD-based camera (Viewlux). 8. Compound. Add 1uL of hNppA peptide to 0.1 nM final concentration to stimulate hNpr1 or CO2 independent media as vehicle control. 9. Incubation. Incubate treated cells at room temperature for 20 min., protect from light. 10. Detector. GloSensor post-hNppA luminescence measured using CCD-based camera (Viewlux). NOTES (numbers refer to Sequence numbers above) 1. HEK293 cells expressing hNpr1 and GIP/pGS-40F grown to 85-95% confluence (48-72 h) in T175 culture flasks (CO2 independent media supplemented with 10% FBS, 1% Pen/Strep antibiotics and 1 ug/mL puromycin). Trypsinize and harvest cells from T175 culture flasks and filter through 40 um cell strainer. Cells counted with Invitrogen Countess (30,000,000 - 50,000,000 cells/flask). […]
% is scaled to controls: 0 for no effect and ±100 for the full control effect; potency is read from the fitted curve at half-maximal effect.

Potency, active:
COc1ccc(-c2noc(CC3CCN(C(=O)Cc4ccc(OC)c(OC)c4)CC3)n2)cc1 2.82 µM
O=C(Nc1ccccc1)c1nc2c(o1)CCN(Cc1cccc(Cl)c1)CC2 11.2 µM
Cc1ccc2nc(C3CCCN(Cc4ccc(C#N)cc4)C3)[nH]c(=O)c2c1 (stereo unspecified) 14.1 µM
COc1ccc(-c2noc(CC3CCN(C(=O)Cc4ccccc4)CC3)n2)cc1 11.2 µM
COc1ccc(-c2noc(CC3CCN(C(=O)CC4CCCCC4)CC3)n2)cc1 6.31 µM
Cc1cc(N2CCCC(Cn3cc(Cc4ccccc4)nn3)C2)nc(N)n1 (stereo unspecified) 7.94 µM
Cc1nn(-c2ccc(C(C)C)cc2)c(C)c1[C@@H]1C=C[C@@H](NC(=S)NCC(C)C)C1 28.2 µM
O=C(c1ccc2cc[nH]c2c1)N1CCC2(CC1)N=C(c1ccc(Cl)cc1)NO2 11.2 µM
O=C1NCN(Cc2ccc(Cl)cc2)C12CCN(Cc1ccccc1)CC2 11.2 µM
O=C(Nc1ccc(Cl)cc1)c1nc2c(o1)CCN(Cc1ccsc1)CC2 8.91 µM
COc1ccc(-c2noc(CC3CCN(C(=O)Cc4ccc(C)cc4)CC3)n2)cc1 15.8 µM
COc1ccc(-n2nc(C)c([C@H]3C=C[C@@H](OC(=O)Nc4cccc(F)c4)C3)c2C)cc1 20 µM
O=C(c1ccc(F)cc1F)N1CCN(c2cc(-c3ccc(Cl)cc3)[nH]n2)CC1 14.1 µM

Activity change, negative = inhibition, inactive:
O=C(NCc1ccc(Cl)cc1)c1cccn2nccc12 -5.27% [at 70.6 µM]
COCc1ccc2c(c1)c(OC(C)(C)C(=O)N1CCN(C)CC1)nn2Cc1cccnc1 2.14% [at 70.6 µM]
COc1cccc(C(=O)NCC2Cn3cccc3C(=O)N2Cc2ccccc2)c1 (stereo unspecified) -15.6%
COc1ccc(-c2noc([C@@H]3CCCN3C(=O)CCc3ccccc3)n2)cc1 -18.3%
COc1ccc(-c2cc(N3CCCC(NC(=O)c4cc(F)ccc4Cl)C3)n[nH]2)cc1 (stereo unspecified) -13.6%
Cc1ccc(CC(=O)N2CCC(Cc3nc(-c4cnccn4)no3)CC2)cc1 -2.52%
O=C(c1cccc(F)c1)N1CCCC(c2nccn2Cc2cscn2)C1 (stereo unspecified) -4.15%
COCCOC1CCN(C(=O)c2[nH]nc3c2COc2ccccc2-3)CC1 -25.5%
O=C(c1ccnc(-c2nnc3ccc(N4CCOCC4)nn23)c1)N1CCCCC1 0.0035% [at 70.6 µM]
COc1ccc(C(=O)N2CCC3(CC2)NC(=O)N(c2ccc(F)cc2)N3)cc1OC 0%
CCc1noc(-c2cn(C3CCN(C(=O)c4cccc(OC)c4)C3)nn2)n1 (stereo unspecified) -1.19%
CN(C(=O)Cc1c[nH]c2ncc(-c3cnn(C)c3)cc12)c1ccccc1 -1.73% [at 70.6 µM]
COc1ccccc1-c1cc(-c2cn[nH]c2)c2cncn2c1 -9.24% [at 70.6 µM]
COc1cccc(C(C(=O)O)N2CCN(c3ccccn3)CC2)c1OC (stereo unspecified) 7.01%
O=C(CCC[C@H]1NC[C@@H]2C[C@H]1CN(Cc1ccccc1)C2)NCC1CC1 -1.01%
COc1ccc(C(=O)N2CCC(Cc3nc(-c4cnccn4)no3)CC2)cc1 -4.05%
COc1ccc(-c2ncc3c(n2)OCCN(Cc2ccccc2)C3=O)cn1 -12.4% [at 70.6 µM]
COc1ccc(OCC2(C)COc3ccc(C(=O)NC4CCOCC4)cc3N2)cc1 (stereo unspecified) -9.27% [at 70.6 µM]
CC1Oc2ccc(NC(=O)c3ccc([N+](=O)[O-])cc3)cc2CN(Cc2ccccc2)C1=O (stereo unspecified) -15.2%
N#Cc1ccc(CN2CCc3nc(C(=O)N4CCOCC4)oc3CC2)cc1 -2.41% [at 70.6 µM]
CCn1c(C2CCCNC2)nn(Cc2noc(-c3ccc(C)cc3)n2)c1=O (stereo unspecified) 3.51%
Cc1ccc(-c2ncc(C(=O)Nc3ccccc3C)c(-c3ccncc3)n2)cc1 -5.03%
Cc1ccc(C(=O)N2CCC3(CC2)CC(=O)c2ccccc2O3)cc1 6.47%
CCn1ncc(N2CCC(NC(=O)c3ccccc3OC)CC2)cc1=O -14.3%
COc1ccc(C(=O)N2CCCC(n3cc(-c4nc(C5CC5)no4)nn3)C2)cc1 (stereo unspecified) 2.3%
CC(=O)N(C1CC1)C1CCOC2(CCN(C(=O)C3(c4ccccc4)CC3)CC2)C1 (stereo unspecified) 4.52%
COCCNc1ncccc1-c1noc([C@@H]2CCCN2Cc2ccc3c(c2)OCO3)n1 -3.12% [at 70.6 µM]
CCNC(=O)C1C(c2cccc(NC(=O)c3cccc(C)c3)c2)OC(=O)N1Cc1cccc(Cl)c1 (stereo unspecified) -20.7%
COc1ccccc1-c1onc(C)c1C(=O)NCc1ccc(Cl)cc1 -13.5%
COc1ccccc1Nc1ncc2c(n1)CN(C(=O)COc1ccccc1)CCN2 -1.75% [at 70.6 µM]
CN(C)c1ccc2ncc(Nc3ccccc3F)n2n1 -8.3% [at 70.6 µM]
Cc1nn(-c2cccc(Br)c2)c(C)c1[C@@H]1C=C[C@@H](NC(=O)CC2(CC(=O)O)CCCC2)C1 -0.402%
COc1ccc(CC(=O)N2CCC[C@H]2c2nc(-c3ccccc3)no2)cc1 -9.28%
CCn1nccc1C(=O)N1CCCCCNC(=O)[C@H]2C[C@H](C(=O)N3CCc4ccccc4C3)C[C@H]21 6.58%
Cc1nn(Cc2ccccc2)c(C)c1[C@@H]1C=C[C@@H](NC(=O)NC(C)C)C1 -4.73% [at 70.6 µM]
O[C@H]1CC[C@@H](Cc2cc(-c3ccccc3)on2)O[C@@H]1CNCc1ccccc1 -16.7% [at 70.6 µM]
CC(=O)N1CCC(N2C[C@H](O)C[C@H]2C(=O)NC2CCCCC2)CC1 3.14%
COc1ccc2[nH]c3c(c2c1)CCNC31CCN(C(=O)c2cc(C)n(C)n2)CC1 -6.94%
Cc1ccccc1-c1cn[nH]c1C1CCN(C(=O)CCCn2cnnn2)CC1 -12.2%
COc1cccc(-c2cc(-c3nc(C4CCOC4)no3)[nH]n2)c1 (stereo unspecified) -1.22%
COc1cccc(CN2CCc3c(cc(C(=O)NCCN4CCCCC4)n3C)C2)c1 -0.0053%
O=c1[nH]nc2n1CCCC2 -17.4%
CCCc1nc(C(=O)N[C@@H]2[C@@H](Cc3ccccc3)[C@H]3OCC[C@@H]23)cs1 -2.95%
COc1ccc(NC(=O)c2ccc3c(c2)N(C(=O)c2ccc(F)cc2)CC3)c(C)c1 -7.13%
O=C1NC2(CN([S+](=O)([O-])c3cccc(C(F)(F)F)c3)C2)Oc2ccccc21 -18.2%
Cc1cc(C(=O)N2CCC3(CC2)CC(C(=O)N2CCOCC2)N(C)C3)nn1C (stereo unspecified) 2.63%
COc1ccccc1-c1onc(C)c1C(=O)NCCC(c1ccccc1)c1ccccc1 -9.75%
CCCNc1ccc2nnc(C)n2n1 2.13%
